Drawing on PubChem BioAssay (Tox21), this text covers Potency and outcome for eight compounds.

SMILES strings stand for the structures. “And” between values parts separate entries of the source, which are not always exact repeats. Identical values can stand only once. Results filed as inconclusive are left out. A structure can be active in one record and inactive in another. The source made the active and inactive calls. Unless noted, calls follow the shape of the dose curve; as a rule, active = well fitted curve in the direction sought with a large enough effect in the repeat runs; inconclusive = weak or mixed curves; inactive = no such curve, though single readings can be large; an effect the other way counts as inactive or inconclusive.

The target in assay [1] is Estrogen receptor beta (Homo sapiens) (UniProt Q92731). Put plainly: qHTS assay to identify small molecule agonists of the estrogen receptor beta (ER-beta) signaling pathway (AID 1259377; active = well fitted activation curve with a large enough effect in the signal ratio in the repeat runs, not every such curve was filed as active; the % refers to the signal ratio). In short, it runs like this:
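Reporter cells (HEK293T, ER-beta-UAS-bla) receive compounds or DMSO after a 6 hr pre-incubation. They then incubate 16 hr at 37C/5% CO2, and fluorescence from LiveBLAzer B/G substrate is measured after 2 hours at room temperature.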

The target is the same in assay [2]. The assay is described as follows: qHTS assay to identify small molecule antagonists of the estrogen receptor beta (ER-beta) signaling pathway (AID 1259378; active = well fitted inhibition curve with a large enough effect in the signal ratio in the repeat runs, not every such curve was filed as active; the % refers to the signal ratio; also: potency is read from the fitted curve at half-maximal effect). In short, it runs like this:
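ER-beta-UAS-bla HEK293T cells in 2% charcoal-stripped FBS medium treated with compound plus 1nM final 17-beta-estradiol for 16 hr at 37C. Beta-lactamase reporter read by FRET substrate fluorescence after 2 hours at room temperature.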

Assay [3] can be described thus: qHTS assay to identify small molecule agonists of the estrogen receptor beta (ER-beta) signaling pathway - cell viability counter screen (AID 1259380). Also: nearly all actives have a fitted effect of over 30% in size. Also: potency is read from the fitted curve at half-maximal effect. In short, it runs like this: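 Measured: luminescence from CellTiter-Glo after 30 min at room temperature, added to wells already read for the LiveBLAzer FRET reporter (2 hr substrate); ER-beta-UAS-bla HEK293T cells had 16 hr compound treatment at 37C, 5% CO2.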

Assay [4] in a line: qHTS assay to identify small molecule antagonists of the estrogen receptor beta (ER-beta) signaling pathway - cell viability counter screen (AID 1259382). Also: series mostly up to about 92 µM; nearly all actives have a fitted effect of over 55% in size. In short, it runs like this: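 Readout: luminescence, CellTiter-Glo, same wells as bla assay. System: ER-beta-UAS-bla GripTite HEK293T, 2% charcoal-stripped FBS. Exposure: compounds plus 1nM 17-beta-estradiol, 16 hr, 37C.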

Assay [5] is described as follows: qHTS assay to identify small molecule agonists or antagonists of the thyroid stimulating hormone receptor (TSHR) signaling pathway - wild type cell line counter screen (AID 1259384; calls by dose curve). The essentials: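 Wild-type Hek293 cells, 800/well, 18 h at 37C, then compound with Ro20-1724 for 30 min RT. cAMP by HTRF (cAMP-d2/anti-cAMP cryptate), 1 h RT, fluorescence read. 15 concentrations, triplicates.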

Assay [6] deals with Thyrotropin receptor (Homo sapiens) (UniProt P16473). The assay is described as follows: qHTS assay to identify small molecule antagonists of the thyroid stimulating hormone receptor (TSHR) signaling pathway (AID 1259385; calls by dose curve; also: nearly all actives have a fitted effect of over 20% in size). In short, it runs like this: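 TSHR-HEK293 cells (800/well) plated 18 h, then compounds with Ro20-1724 and TSH at 1.5 ng/mL final, 30 min at room temperature. cAMP quantified by HTRF (cAMP-d2/anti-cAMP-cryptate, 1 h); 15 concentrations in triplicate.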

Assay [7] has as its target Progesterone receptor (Homo sapiens) (UniProt P06401). The assay is described as follows: qHTS assay to identify small molecule agonists of the progesterone receptor (PR) signaling pathway (AID 1346784; calls by dose curve; also: nearly all actives have a fitted effect of over 30% in size). The essentials:
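Reporter assay, GripTite PR-UAS-bla HEK 293T cells: 16 hr exposure to DMSO-dissolved compounds at 37C, 5% CO2, in steroid-depleted (2% charcoal-stripped FBS) medium; beta-lactamase measured by FRET fluorescence.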

The target is the same in assay [8]. Put plainly: qHTS assay to identify small molecule antagonists of the progesterone receptor (PR) signaling pathway (AID 1346795; active = well fitted inhibition curve with a large enough effect in the signal ratio in the repeat runs, not every such curve was filed as active; the % refers to the signal ratio; also: potency is read from the fitted curve at half-maximal effect). In short, it runs like this:
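Stimulus R5020 at 1 nM final; cells HEK293T PR-UAS-bla; medium with 2% charcoal-stripped FBS; compound exposure 16 hr at 37C, 5% CO2; detection by FRET beta-lactamase substrate, 2 hr, room temperature.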

A short description of assay [9]: qHTS assay to identify small molecule antagonists of the progesterone receptor (PR) signaling pathway - cell viability counter screen (AID 1346798). Also: series mostly up to about 92 µM; nearly all actives have a fitted effect of over 50% in size. The essentials: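 In the same plates used for the beta-lactamase readout, cell viability of compound- and R5020-treated PR-UAS-bla HEK293T cells (16 hr, 37C) was assessed by CellTiter-Glo luminescence.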
Assay [10] can be described thus: qHTS assay to identify small molecule antagonists of the TGF-beta/Smad signaling pathway - cell viability counter screen (AID 1346824). Also: nearly all actives have a fitted effect of over 50% in size. The essentials:
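SBE-bla HEK 293T cells, incubated overnight, then compound plus 0.25 ng/mL TGF-beta1 (stock added) for 5 hr at 37 C. Viability was read in the same wells by CellTiter-Glo luminescence after 30 min at room temperature.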

The nature of assay [11]: qHTS assay to identify small molecule agonists of the TGF-beta/Smad signaling pathway - cell viability counter screen (AID 1346829). Also: top concentration of the series differs between compounds; nearly all actives have a fitted effect of over 45% in size. The essentials: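 Compound-treated SBE-bla HEK 293T cells (5 hr, 37 C) were assessed for viability with CellTiter-Glo in parallel with the reporter read.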
Assay [12] is described as follows: qHTS assay to identify small molecule agonists of the TGF-beta/Smad signaling pathway (AID 1346859; active = well fitted activation curve with a large enough effect in the signal ratio in the repeat runs, not every such curve was filed as active; the % refers to the signal ratio; also: series mostly up to about 77 µM). The essentials: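 Screening used HEK 293T SBE-bla cells at 4,000/well. Test agents: 5 hr, 37 C. Detection: FRET substrate, 2 hr RT, then excitation 405 nm with emissions at 460 and 530 nm.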
The target in assay [13] is Thyrotropin-releasing hormone receptor (Homo sapiens) (UniProt P34981). Put plainly: qHTS assay to identify small molecule antagonists of the thyrotropin-releasing hormone receptor (TRHR) signaling pathway (AID 1346877; active = well fitted inhibition curve with a large enough effect in the repeat runs, not every such curve was filed as active; also: series mostly up to about 51 µM). In short, it runs like this:
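Overnight-plated (18 h, 37 °C) HEK293 cells expressing TRHR were dye-loaded 2 h, treated with compound, then stimulated with TRH at 1 nM final. Fluorescence intensity was captured every second for 3 min.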

The target is the same in assay [14]. Put plainly: qHTS assay to identify small molecule agonists of the thyrotropin-releasing hormone receptor (TRHR) signaling pathway (AID 1346891; calls by dose curve; also: series mostly up to about 58 µM). In short, it runs like this: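 Readout was intracellular calcium fluorescence in TRHR-Hek293 cells. Cells were incubated 18 h, dye-loaded 2 h at 37 °C, and treated with compound in agonist mode.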
Assay [15] in a line: Human pregnane X receptor (PXR) small molecule agonists, qHTS cell viability counter screen (AID 1346977). Also: nearly all actives have a fitted effect of over 50% in size. Also: potency is read from the fitted curve at half-maximal effect. In short, it runs like this:
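In each well, the PXR reporter HepG2 line was checked for viability: CellTiter-Fluor reagent added 23hr post-dosing, fluorescence read after 1hr incubation at 37C.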

The target in assay [16] is Estrogen receptor (Homo sapiens) (UniProt P03372). The assay is described as follows: qHTS assay to identify small molecule agonists of the estrogen receptor alpha (ER-alpha) signaling pathway in the presence of an antagonist (AID 1259383; calls by dose curve; also: top concentration of the series differs between compounds; nearly all actives have a fitted effect of over 15% in size). The essentials:
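Quantitative HTS confirmation: compounds titrated at 15 concentrations onto estrogen-deprived VM7Luc4E2 cells carrying a four-ERE luciferase construct, with ICI-182,780 present at 10.0nM final. Signal is luminescence after 22hr exposure.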

Assay [17] is described as follows: qHTS assay to identify small molecule agonists of the estrogen receptor alpha (ER-alpha) signaling pathway in the presence of an antagonist - cell viability counter screen (AID 1259386).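 Also: series mostly up to about 92 µM; cells exposed to compounds for 22 h at 37 °C before the viability read; nearly all actives have a fitted effect of over 30% in size.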 In short, it runs like this: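 The test measures whether compounds kill ER-alpha reporter cells (VM7Luc4E2) under antagonist co-treatment (ICI-182,780, 10.0nM). Fluorescence from CellTiter-Fluor is read after a 22hr exposure.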

Assay [18] is described as follows: qHTS assay to identify small molecule agonists of the progesterone receptor (PR) signaling pathway - cell viability counter screen (AID 1346799; calls by dose curve; also: nearly all actives have a fitted effect of over 45% in size). In short, it runs like this:
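Multiplexed viability read: CellTiter-Glo luminescence, 30 min RT, following LiveBLAzer FRET measurement on PR-UAS-bla HEK293T cells exposed to compounds 16 hr.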

Assay [19] in a line: qHTS assay to identify small molecule agonists of the androgen receptor (AR) signaling pathway in the presence of an antagonist - cell viability counter screen (AID 1259379).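 Also: MDA-kb2 human breast cancer cells carrying an MMTV luciferase reporter; series mostly up to about 92 µM; nearly all actives have a fitted effect of over 25% in size.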 In short, it runs like this: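 MDA-kb2 viability measured by CellTiter-Fluor fluorescence in the same wells as the luciferase signal; nilutamide 3.0uM final; 15-point compound titration; 16 hr at 37C.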

Assay [20] concerns the target Androgen receptor (Homo sapiens) (UniProt P10275). The assay is described as follows: qHTS assay to identify small molecule agonists of the androgen receptor (AR) signaling pathway in the presence of an antagonist (AID 1259381; calls by dose curve; also: nearly all actives have a fitted effect of over 15% in size). In short, it runs like this: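 Luminescent ONE-Glo read, 30min at room temperature, follows 16hr compound exposure (15 concentrations) of MDA-kb2 cells at 37C, 0% CO2, with nilutamide added at 3.0uM final.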

Chain of Estrogen receptor beta (Homo sapiens) (Q92731 whole entry, looked up): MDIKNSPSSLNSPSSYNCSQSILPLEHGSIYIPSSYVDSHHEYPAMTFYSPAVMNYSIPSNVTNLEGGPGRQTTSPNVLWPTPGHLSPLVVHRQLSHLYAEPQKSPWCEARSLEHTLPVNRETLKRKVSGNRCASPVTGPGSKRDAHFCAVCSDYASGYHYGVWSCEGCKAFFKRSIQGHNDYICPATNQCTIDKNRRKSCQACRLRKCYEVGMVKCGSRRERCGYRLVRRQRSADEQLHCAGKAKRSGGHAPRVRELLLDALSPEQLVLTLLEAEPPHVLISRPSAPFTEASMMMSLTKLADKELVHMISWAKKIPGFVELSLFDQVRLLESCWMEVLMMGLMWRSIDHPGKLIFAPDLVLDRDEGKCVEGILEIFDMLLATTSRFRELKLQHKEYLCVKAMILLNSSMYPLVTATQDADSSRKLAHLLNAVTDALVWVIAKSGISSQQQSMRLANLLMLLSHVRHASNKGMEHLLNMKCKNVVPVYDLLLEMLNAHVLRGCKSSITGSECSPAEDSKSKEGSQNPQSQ
Chain of Progesterone receptor (Homo sapiens) (P06401 whole entry, looked up): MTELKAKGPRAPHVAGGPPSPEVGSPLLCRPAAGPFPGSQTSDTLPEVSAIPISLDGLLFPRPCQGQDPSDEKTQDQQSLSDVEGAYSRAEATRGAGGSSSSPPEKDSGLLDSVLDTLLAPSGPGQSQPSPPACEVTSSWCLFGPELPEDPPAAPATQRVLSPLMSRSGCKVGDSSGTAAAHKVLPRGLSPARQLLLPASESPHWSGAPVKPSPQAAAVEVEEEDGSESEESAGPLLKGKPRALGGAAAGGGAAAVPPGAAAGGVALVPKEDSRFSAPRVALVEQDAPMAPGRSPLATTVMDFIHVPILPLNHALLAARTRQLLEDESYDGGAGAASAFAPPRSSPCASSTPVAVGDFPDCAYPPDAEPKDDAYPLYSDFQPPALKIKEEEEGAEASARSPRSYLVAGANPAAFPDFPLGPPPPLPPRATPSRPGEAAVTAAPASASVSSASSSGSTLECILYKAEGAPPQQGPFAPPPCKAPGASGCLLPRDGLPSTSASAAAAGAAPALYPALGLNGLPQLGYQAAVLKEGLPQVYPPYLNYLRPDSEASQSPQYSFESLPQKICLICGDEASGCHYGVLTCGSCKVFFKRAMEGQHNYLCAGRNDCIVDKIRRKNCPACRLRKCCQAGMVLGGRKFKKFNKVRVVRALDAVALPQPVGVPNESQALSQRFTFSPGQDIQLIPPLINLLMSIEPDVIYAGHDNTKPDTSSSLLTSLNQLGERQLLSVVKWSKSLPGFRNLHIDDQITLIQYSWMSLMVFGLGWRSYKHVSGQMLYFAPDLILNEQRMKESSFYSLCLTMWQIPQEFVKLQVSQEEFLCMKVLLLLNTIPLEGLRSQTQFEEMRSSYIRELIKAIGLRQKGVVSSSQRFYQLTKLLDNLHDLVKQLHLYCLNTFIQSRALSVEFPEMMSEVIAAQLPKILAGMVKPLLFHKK
Chain of Androgen receptor (Homo sapiens) (P10275 whole entry, looked up): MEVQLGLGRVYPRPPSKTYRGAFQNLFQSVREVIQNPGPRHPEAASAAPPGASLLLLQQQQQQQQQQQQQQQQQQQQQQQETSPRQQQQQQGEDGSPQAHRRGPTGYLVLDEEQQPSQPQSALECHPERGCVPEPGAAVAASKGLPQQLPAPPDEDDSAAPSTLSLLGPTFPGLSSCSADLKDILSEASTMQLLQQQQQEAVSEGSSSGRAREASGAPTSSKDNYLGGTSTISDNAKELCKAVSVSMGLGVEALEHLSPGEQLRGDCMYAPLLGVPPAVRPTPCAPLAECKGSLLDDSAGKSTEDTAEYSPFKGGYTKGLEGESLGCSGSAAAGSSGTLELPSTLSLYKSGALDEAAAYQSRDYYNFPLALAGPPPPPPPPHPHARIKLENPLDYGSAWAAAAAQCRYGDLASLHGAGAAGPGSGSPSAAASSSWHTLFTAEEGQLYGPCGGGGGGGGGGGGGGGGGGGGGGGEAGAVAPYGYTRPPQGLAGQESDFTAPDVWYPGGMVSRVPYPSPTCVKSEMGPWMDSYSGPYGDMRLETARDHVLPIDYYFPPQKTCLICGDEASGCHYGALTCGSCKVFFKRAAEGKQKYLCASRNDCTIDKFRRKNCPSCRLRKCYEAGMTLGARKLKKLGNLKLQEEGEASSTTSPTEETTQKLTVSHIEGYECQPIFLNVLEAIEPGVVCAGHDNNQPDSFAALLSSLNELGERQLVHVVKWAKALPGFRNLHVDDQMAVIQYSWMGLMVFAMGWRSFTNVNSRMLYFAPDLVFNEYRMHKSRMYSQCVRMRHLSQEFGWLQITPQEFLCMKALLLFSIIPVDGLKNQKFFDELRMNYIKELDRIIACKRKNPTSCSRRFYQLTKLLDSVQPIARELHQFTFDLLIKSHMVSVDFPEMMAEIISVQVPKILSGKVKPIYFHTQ
Chain of Thyrotropin receptor (Homo sapiens) (P16473 whole entry, looked up): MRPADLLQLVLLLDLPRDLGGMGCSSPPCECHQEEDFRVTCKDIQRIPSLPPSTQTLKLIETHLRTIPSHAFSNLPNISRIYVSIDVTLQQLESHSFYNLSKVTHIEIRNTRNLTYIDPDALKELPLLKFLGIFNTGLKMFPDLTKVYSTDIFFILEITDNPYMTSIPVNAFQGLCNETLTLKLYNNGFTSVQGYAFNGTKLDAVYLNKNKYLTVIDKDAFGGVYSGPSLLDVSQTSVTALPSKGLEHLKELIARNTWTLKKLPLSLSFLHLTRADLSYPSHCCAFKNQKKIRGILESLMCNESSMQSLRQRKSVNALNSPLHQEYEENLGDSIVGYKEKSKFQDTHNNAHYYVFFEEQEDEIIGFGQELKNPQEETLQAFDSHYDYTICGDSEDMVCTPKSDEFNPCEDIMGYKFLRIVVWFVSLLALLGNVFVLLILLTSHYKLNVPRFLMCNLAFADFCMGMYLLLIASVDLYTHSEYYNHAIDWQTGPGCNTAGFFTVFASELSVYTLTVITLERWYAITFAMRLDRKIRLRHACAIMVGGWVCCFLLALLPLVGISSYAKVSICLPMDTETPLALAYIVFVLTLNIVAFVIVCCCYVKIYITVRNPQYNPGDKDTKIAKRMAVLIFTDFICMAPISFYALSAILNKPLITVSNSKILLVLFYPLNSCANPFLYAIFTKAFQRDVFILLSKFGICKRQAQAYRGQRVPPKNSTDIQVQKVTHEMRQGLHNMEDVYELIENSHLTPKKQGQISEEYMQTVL
Chain of Thyrotropin-releasing hormone receptor (Homo sapiens) (P34981 whole entry, looked up): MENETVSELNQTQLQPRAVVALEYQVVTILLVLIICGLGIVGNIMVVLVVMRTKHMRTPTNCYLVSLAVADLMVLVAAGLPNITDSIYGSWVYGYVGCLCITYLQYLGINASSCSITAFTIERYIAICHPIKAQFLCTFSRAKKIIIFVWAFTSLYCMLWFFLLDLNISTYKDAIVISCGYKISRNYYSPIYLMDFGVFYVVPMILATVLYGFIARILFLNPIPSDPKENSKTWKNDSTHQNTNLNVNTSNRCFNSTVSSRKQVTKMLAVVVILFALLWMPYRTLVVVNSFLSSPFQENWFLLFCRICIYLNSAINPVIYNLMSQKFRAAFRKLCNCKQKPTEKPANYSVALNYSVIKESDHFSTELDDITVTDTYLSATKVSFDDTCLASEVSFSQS
Chain of Estrogen receptor (Homo sapiens) (P03372 whole entry, looked up): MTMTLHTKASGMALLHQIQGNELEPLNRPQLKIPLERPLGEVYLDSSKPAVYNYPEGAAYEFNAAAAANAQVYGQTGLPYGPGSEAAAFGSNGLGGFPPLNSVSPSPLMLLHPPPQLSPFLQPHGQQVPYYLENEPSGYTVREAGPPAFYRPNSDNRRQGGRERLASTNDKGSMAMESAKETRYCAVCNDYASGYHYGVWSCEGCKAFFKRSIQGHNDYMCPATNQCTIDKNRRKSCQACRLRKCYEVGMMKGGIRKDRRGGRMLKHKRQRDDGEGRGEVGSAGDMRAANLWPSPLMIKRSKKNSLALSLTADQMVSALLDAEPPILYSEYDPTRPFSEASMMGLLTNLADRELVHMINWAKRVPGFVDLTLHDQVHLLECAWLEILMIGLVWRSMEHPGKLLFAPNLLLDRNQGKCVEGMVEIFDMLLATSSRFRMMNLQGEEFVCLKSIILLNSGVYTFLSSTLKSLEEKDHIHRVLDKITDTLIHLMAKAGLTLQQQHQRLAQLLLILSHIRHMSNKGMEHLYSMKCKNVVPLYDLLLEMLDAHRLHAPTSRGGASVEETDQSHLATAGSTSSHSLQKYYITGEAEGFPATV

Take `CCOP(=S)(OCC)O/N=C(\C#N)c1ccccc1`: the Potency entry in [1], in assay [2], in assay [3], in assay [4], in [7] and in assay [9] was “inactive” throughout. The Potency entry in assay [10], in [11], in assay [13], in assay [14] and in assay [15] was “inactive” each time. Moreover, the outcome in assay [5], in [6] and in [12] was inactive. Further, in assay [8], the Potency is 13.3 µM (active).

`COC(=O)c1sccc1S(=O)(=O)NC(=O)Nc1nc(C)nc(OC)n1`: the Potency entry in [1], in assay [2], in assay [3], in assay [16], in assay [17] and in assay [7] was “inactive” in each case. Moreover, the Potency result in [8], in assay [9], in assay [18], in [11], in [13] and in assay [14] was “inactive” throughout. The Potency entry in assay [15] was “inactive”. The call in [5], in assay [6] and in [12] was inactive.

For the compound `CCC(CC)Nc1c([N+](=O)[O-])cc(C)c(C)c1[N+](=O)[O-]`, the Potency entry in assay [1], in assay [19], in assay [4], in [17], in assay [7] and in assay [9] was “inactive” throughout. Also, the Potency result in [18], in assay [11], in assay [13], in assay [14] and in assay [15] was “inactive” each time. Also, the Potency in assay [3] is 61.1 µM (active). In addition, the compound was classed as inactive in [5], in [6] and in [12].

In the case of `Brc1ccc(Oc2cc(Br)c(Br)cc2Br)c(Br)c1`, the Potency entry in [1], in assay [2], in [4], in [16], in assay [17] and in [7] was “inactive” throughout. Moreover, the Potency result in assay [9], in assay [10], in assay [11], in [13], in assay [14] and in assay [15] was “inactive” throughout. For the same compound, the Potency in assay [3] is 30.6 µM (active).

As for `CCCCCCCCCCCOC(=O)c1ccccc1C(=O)OCCCCCCCCCCC`, the Potency result in [1], in assay [2], in assay [3], in assay [16], in assay [7] and in [8] was “inactive” throughout. Moreover, the Potency entry in [9], in [18], in [10], in assay [11], in assay [13] and in assay [14] was “inactive” throughout. Besides, the Potency entry in assay [15] is “inactive”. Further, the result in assay [5] and in assay [6] was inactive.

With `O=C(O)C(F)(F)C(F)(F)C(F)(F)C(F)(F)C(F)(F)C(F)(F)C(F)(F)F`, the Potency result in [1], in assay [19], in assay [4], in assay [7], in [8] and in [9] was “inactive” in each case. In addition, the Potency result in assay [10], in assay [11], in assay [13], in assay [14] and in [15] was “inactive” in each case. For the same compound, in assay [3], the Potency is 30.6 µM (active) and 24.3 µM (active). The call in assay [5], in assay [6] and in assay [12] was inactive.

For `CC(C)(OOC(C)(C)c1ccccc1)c1ccccc1`, the Potency entry in assay [1], in assay [3], in assay [20], in assay [4], in assay [17] and in [7] was “inactive” in each case. Moreover, the Potency result in assay [9], in assay [18], in assay [11], in assay [13], in assay [14] and in assay [15] was “inactive” in each case. The compound was classed as inactive in assay [5], in [6] and in assay [12].

With `CCc1cccc(CC)c1N(COC)C(=O)CCl`, the Potency in [2] is 30.6 µM (active); in assay [15], 39.8 µM (active) and inactive. Also, the Potency result in assay [19], in assay [20], in assay [4], in assay [16], in [17] and in assay [7] was “inactive” throughout. In addition, the Potency result in assay [9], in assay [10], in [11], in [13] and in [14] was “inactive” in each case. Besides, the compound was classed as inactive in assay [5].
